Test results reported in PubChem BioAssay AID1159580 (chemical genetic matrix, 2015).
Screen size: about 5,500 compounds; about 2,000 (36%) were called active. Roughly 18% stayed inconclusive and do not appear here. Rule as the data show it: active = normalized growth mostly below about 0.91 (no sharp cut-off); inconclusive = no clear call, values can overlap the other calls; inactive = mostly above about 0.92. The list shows a part of the results.

Assay: chemical genetic growth profiling, strain panel (AID 1159580);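 also: tested at 20 µM; growth read once vehicle control cultures reached saturation at 30 °C; 1 = growth at the plate median or of vehicle wells; lower values mean less growth of the strain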
Settings: S. cerevisiae deletion strains, growth OD

Measured: normalized growth

CC1=C(/C=C/C(C)=C/C=C/C(C)=C/C=C/C=C(C)/C=C/C=C(C)/C=C/C2=C(C)C(=O)CCC2(C)C)C(C)(C)CCC1=O
inactive: locus YAL021C, strain ccr4, hits give low values 1.02 | locus YAL026C, strain drs2, hits give low values 0.964 | locus YAL030W, strain snc1, hits give low values 0.981 | locus YBL061C, strain skt5, hits give low values 0.981 | locus YBR009C, strain hhf1, hits give low values 0.941 | locus YBR023C, strain chs3, hits give low values 0.987 | locus YBR171W, strain sec66, hits give low values 0.975 | locus YBR231C, strain swc5, hits give low values 0.982 | locus YBR279W, strain paf1, hits give low values 0.989 | locus YCL011C, strain gbp2, hits give low values 0.96 | locus YCL016C, strain dcc1, hits give low values 1 | locus YCL061C, strain MRC1, hits give low values 1.01 | locus YCL069W, strain vba3, hits give low values 0.975 | locus YCR088W, strain abp1, hits give low values 0.994 | locus YDL005C, strain med2, hits give low values 0.981 | locus YDL040C, strain nat1, hits give low values 0.978 | locus YDR001C, strain nth1, hits give low values 0.986 | locus YDR069C, strain doa4, hits give low values 0.996 | locus YDR137W, strain rgp1, hits give low values 1.03 | locus YDR159W, strain sac3, hits give low values 0.961 | locus YDR195W, strain ref2 0.944 | locus YDR297W, strain sur2, hits give low values 0.995 | locus YDR334W, strain swr1, hits give low values 0.982 | locus YDR335W, strain msn5, hits give low values 0.992 | locus YDR392W, strain spt3, hits give low values 0.92 | locus YEL003W, strain gim4, hits give low values 0.979 | locus YEL037C, strain rad23, hits give low values 0.971 | locus YEL061C, strain CIN8 (second series), hits give low values 0.979 | locus YER015W, strain faa2, hits give low values 0.984 | locus YER016W, strain bim1, hits give low values 1.01 | locus YER111C, strain swi4, hits give low values 0.963 | locus YER155C, strain BEM2 (second series), hits give low values 0.973 | locus YFR010W, strain ubp6, hits give low values 0.971 | locus YGL167C, strain pmr1, hits give low values 0.978 | locus YGL173C, strain kem1, hits give low values 0.99 | locus YGL227W, strain vid30, hits give low values 0.971 | locus YGL240W, strain doc1, hits give low values 1.01 | locus YGL253W, strain hxk2, hits give low values 0.963 | locus YHR013C, strain ard1, hits give low values 0.958 | locus YHR027C, strain rpn1, hits give low values 0.997 | locus YHR142W, strain chs7, hits give low values 1.01 | locus YJL092W, strain hpr5, hits give low values 0.999 | locus YJL095W, strain BCK1 (second series), hits give low values 1 | locus YJL115W, strain asf1, hits give low values 0.98 | locus YJL129C, strain trk1, hits give low values 0.989 | locus YJL154C, strain vps35, hits give low values 0.975 | locus YJL164C, strain tpk1, hits give low values 1.02 | locus YJL166W, strain qcr8, hits give low values 1 | locus YJL187C, strain SWE1, hits give low values 0.985 | locus YKL160W, strain elf1, hits give low values 1.07 | locus YKR026C, strain gcn3, hits give low values 0.977 | locus YKR091W, strain srl3, hits give low values 0.985 | locus YLL001W, strain dnm1, hits give low values 0.997 | locus YLL026W, hits give low values 0.987 | locus YLL041C, strain sdh2, hits give low values 0.998 | locus YLR027C, strain aat2, hits give low values 1.01 | locus YLR221C, strain rsa3, hits give low values 1.01 | locus YLR258W, strain gsy2, hits give low values 0.982 | locus YLR262C, strain YPT6 (second series), hits give low values 1.05 | locus YLR320W, strain mms22, hits give low values 0.99 | locus YLR342W, strain FKS1, hits give low values 0.983 | locus YLR357W, strain rsc2, hits give low values 0.966 | locus YLR370C, strain arc18, hits give low values 0.986 | locus YLR384C, strain iki3, hits give low values 0.998 | locus YML120C, strain ndi1, hits give low values 0.996 | locus YMR058W, strain fet3, hits give low values 0.965 | locus YMR125W, strain sto1, hits give low values 0.92 | locus YMR129W, hits give low values 0.975 | locus YMR205C, strain PFK2, hits give low values 0.937 | locus YMR231W, strain pep5, hits give low values 0.987 | locus YNL071W, strain lat1, hits give low values 0.99 | locus YNL209W, strain ssb2, hits give low values 0.991 | locus YNL248C, strain rpa49, hits give low values 1.03 | locus YNL322C, strain KRE1 (second series), hits give low values 0.989 | locus YNR049C, strain mso1, hits give low values 0.965 | locus YOR001W, strain rrp6, hits give low values 1.03 | locus YOR070C, strain gyp1, hits give low values 1.02 | locus YOR080W, strain dia2, hits give low values 0.993 | locus YOR083W, strain WHI5, hits give low values 1.05 | locus YOR106W, strain vam3, hits give low values 0.986 | locus YOR265W, strain rbl2, hits give low values 1.01 | locus YOR270C, strain vph1, hits give low values 0.871 | locus YOR290C, strain snf2, hits give low values 0.934 | locus YPL051W, strain arl3, hits give low values 1.02 | locus YPL078C, strain atp4, hits give low values 0.997 | locus YPL106C, strain sse1, hits give low values 1.01 | locus YPL240C, strain hsp82, hits give low values 1
